# Measurements from PubChem BioAssay (NCI).
# About 83,000 compounds went through this panel and 20% of them were active in at least one assay; those are over-represented in the sample as a whole.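 How to read the values: 0–100, growth inhibition (40 = 60% inhibited); 0, no net growth; -100 to 0, cell death (-40 = 40% of starting cells died; -100 = all dead).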 Unmarked numbers belong to inactive results. The source made the active and inactive calls. The calls were made as follows: active = growth percent below 10; inactive = the rest.
# Key:
# Experiment in all cases: NCI-60 one-dose screen, 48 h (100 = growth as untreated, 0 = no growth, -100 = all killed)
# Conditions in all cases: 10 µM unless noted
# [1] = test system: NCI-H23 lung
# [2] = test system: NCI-H226 lung
# [3] = test system: NCI-H322M lung
# [4] = test system: HOP-62 NSCLC
# [5] = test system: NCI-H460 lung
# [6] = test system: HOP-92 NSCLC
# [7] = test system: NCI-H522 lung
# [8] = test system: A549/ATCC NSCLC
# [9] = test system: 786-0 renal
# [10] = test system: COLO 205 colon
# [11] = test system: DU-145 prostate
# [12] = test system: K-562 leukemia
# [13] = test system: MALME-3M melanoma
# [14] = test system: MDA-MB-231 breast
# [15] = test system: RXF 393 renal
# [16] = test system: SF-268 CNS
# [17] = test system: SF-295 CNS
# [18] = test system: SF-539 CNS
# [19] = test system: UACC-257 melanoma
# [20] = test system: M14 melanoma
SMILES,growth [1],growth [2],growth [3],growth [4],growth [5],growth [6],growth [7],growth [8],growth [9],growth [10],growth [11],growth [12],growth [13],growth [14],growth [15],growth [16] [%],growth [17],growth [18],growth [19],growth [20]
Nc1cc(Br)cc2c1[nH]c(=O)c1ccccc12,83.4%,91.9%,109%,102%,93.4%,77.6%,98.1%,91.7%,101%,106%,106%,92.5%,124%,102%,103%,106,108%,112%,94.7%,114%
O=C(OCc1ccc2c(Cl)cc(Cl)c(O)c2n1)N1CCN(C(=O)c2cc3ccccc3[nH]2)CC1,47.1%,28.3%,37.5%,20%,12.8%,14.7%,22.1%,10.8%,44.2%,39%,43.8%,19.9%,36.8%,44.7%,46.5%,24.3,16.1%,39.8%,25.5%,16.9%
COc1cc(/C=C/C(=O)c2cc(OC)c(OC)c(OC)c2)ccc1Oc1nc2c(c(=O)n(C)c(=O)n2C)n1C,-51.1% (active),-35.4% (active),0% (active),-40.8% (active),-5.25% (active),3.39% (active),-68.7% (active),-13.2% (active),-87.4% (active),-77% (active),7.64% (active),10.2%,-26.8% (active),9.39% (active),-89.4% (active),11.9,-10.1% (active),-24.9% (active),40.8%,-28.5% (active)
C=CC(=O)Nc1cccc(Oc2nccc(Nc3nnc(-c4ccc(Br)cc4)s3)n2)c1,90.8%,105%,110%,91%,101%,92%,84.4%,100%,101%,108%,103%,92.6%,112%,88.2%,101%,93.6,96%,99.7%,105%,116%
Cc1cccc(-c2nc(C(C)C)sc2-c2ccnc(NCCCNS(=O)(=O)c3ccc(Cl)cc3)c2)c1,84.9%,81.4%,95.1%,91.6%,70.1%,83.1%,55.4%,74.8%,76.3%,60.8%,78.2%,30.5%,99.9%,76.5%,103%,67.4,80.7%,84.2%,113%,82.2%
COc1cc(N2C(=O)[C@H](Cl)C2c2ccc(SC)cc2)cc(OC)c1OC (stereo not given in full),16.7%,53.8%,42.9%,23.1%,5.39% (active),-0.311% (active),-7.37% (active),11.1%,-0.223% (active),-45.6% (active),7.66% (active),4.94% (active),78.4%,29.3%,-16.1% (active),28.9,-7.12% (active),8.03% (active),27.3%,-2.68% (active)
CCOC(=O)NCCCC(=O)NCCc1ccccc1,98.9%,96.3%,106%,108%,110%,111%,106%,107%,105%,114%,103%,106%,103%,108%,101%,101,104%,106%,103%,102%
O=[N+]([O-])c1c(O)c(Cl)cc(Cl)c1Cl,98.7%,94.4%,101%,97.9%,107%,83.3%,94.7%,93.1%,99.6%,116%,113%,103%,96.5%,103%,104%,102,97.9%,109%,108%,98.1%
CN(C)CCC(CCN(C)C)(C(=O)O)c1ccccc1,107%,106%,103%,94%,104%,84.9%,88.2%,99%,105%,108%,115%,98.1%,97.5%,97.2%,112%,107,103%,95.3%,99.7%,99.2%
Clc1ccc(Nc2nnc(CNc3ccccc3)c3ccccc23)cc1,9.95% (active),25%,30.4%,27.4%,17.7%,-19.3% (active),-5.92% (active),20.3%,21.4%,11.9%,19%,5.39% (active),-13.8% (active),19.9%,25.7%,20.9,14.3%,34%,-6.49% (active),5.8% (active)
CN(C)c1ccc(/C=C2\C=C(c3nc4ccccc4s3)OC2=O)cc1,91.9%,82.2%,93.2%,91.7%,95.2%,77.8%,89.4%,94.7%,102%,102%,104%,83.8%,98.3%,73.9%,110%,98.6,92%,104%,114%,101%
CCOC(=O)C(CCN(C)C)c1ccccc1 (stereo not given),94.4%,90.3%,91.9%,88.8%,105%,78.8%,84.5%,91.8%,98.1%,116%,105%,107%,96%,99%,90.4%,90,101%,96.2%,94.2%,106%
CCCCNC(=O)c1ccc2c(c1)nc(-c1ccccc1)n2C1CCCCC1,92.3%,109%,90.5%,77.3%,109%,105%,80.9%,95.9%,92.7%,88.9%,103%,75.8%,100%,96.1%,120%,104,95.4%,105%,109%,89.8%
C=C(c1ccc(C(=O)O)c(F)c1)c1cc2c(cc1C)C(C)(C)CCC2(C)C,80%,82.6%,101%,76.4%,81.5%,58.4%,78.1%,52%,96.6%,123%,108%,71.9%,63.6%,85.7%,90.9%,77.9,72.8%,81.1%,95.8%,89.4%
CC(C)Cc1nc(Nc2ccccc2)[nH]c(=O)c1C#N,33.8%,58.1%,61%,82.7%,59.8%,-14% (active),17.3%,57.3%,72.6%,49.7%,70.8%,48.8%,72.6%,47.9%,67.4%,63.3,58.7%,50.7%,81.2%,53.2%
CCCC(O)Cn1ncc(C(=O)OCC)c1NC(=O)NCc1cccc(C(F)(F)F)c1 (stereo not given),80.1%,103%,84.3%,88.2%,103%,58.8%,46.5%,95%,80.1%,109%,99.8%,46.9%,92%,95.1%,113%,103,93.8%,94.3%,101%,58.5%

SMILES,growth [1],growth [2],growth [3],growth [4],growth [5],growth [6],growth [7],growth [8],growth [9],growth [10],growth [11],growth [12],growth [13],growth [14],growth [15],growth [16] [%],growth [17],growth [18],growth [19],growth [20]
C[C@H]1[C@H](C)CC[C@]2(C(=O)NCCNCCN)CC[C@]3(C)C(=CC[C@@H]4[C@@]5(C)CCC(=O)C(C)(C)[C@@H]5CC[C@]43C)[C@H]12,94.2%,99.3%,85%,81.1%,-80% (active),52.9%,54.3%,42.4%,80.7%,-49.9% (active),51.6%,-9.33% (active),71.3%,52.9%,85%,72.6,102%,-28.3% (active),88.7%,40.9%
CCOC(=O)c1cn2ncnc(Oc3ccc(NC(=O)NC4CC4)c(Cl)c3)c2c1C,84.6%,71.4%,101%,90.9%,102%,109%,75.9%,99.2%,93.5%,108%,97%,73.6%,95.3%,89.3%,92.3%,88.9,84.8%,79.5%,100%,98.9%
COc1ccc(C/C(C)=C(\c2ccc(Cl)cc2)c2ccc(OCCCN(C)C)cc2)cc1,88.1%,108%,90.1%,92.9%,56.6%,52.9%,89.1%,68.7%,76.1%,-66.7% (active),102%,-7.99% (active),80%,83.3%,72.4%,88.6,105%,84.7%,91.5%,48.7%
Cc1c2ncccc2nc2[nH]c3ccc(OCCN(C)C)cc3c12,28.1%,32.7%,13.2%,29.3%,5.49% (active),30.3%,22.9%,5.31% (active),25.2%,19.1%,22.2%,17%,29.3%,30.3%,35.3%,30.8,32%,38.5%,46.1%,19.4%
O=[N+]([O-])c1ccccc1Nc1ccc2ccccc2c1,97.7%,97.1%,108%,82.7%,84.4%,82.9%,87.8%,47.8%,83.5%,72.5%,107%,84.8%,106%,91.9%,133%,95.5,98.3%,97%,92.8%,91.3%
COc1cc2c(c(OC)c1OC)C(=O)CC(c1cccc(C(=O)Nc3ccccc3Br)c1)O2 (stereo not given),102%,86%,98.1%,97.1%,110%,68.4%,69.9%,97.8%,88%,95.4%,83.7%,74.1%,99.6%,91.1%,110%,73.8,98.1%,90.4%,92.7%,91.1%
[N-]=[N+]=NCC1OC(n2cnc3c(NC(=O)Nc4ccccc4)ncnc32)C2OC(=O)CC12 (stereo not given),106%,106%,99.8%,98.1%,112%,86.9%,107%,95.2%,105%,105%,109%,92.7%,96.9%,123%,-28.7% (active),103,100%,97.8%,122%,108%
c1cc(OCCCCCOc2cccc(-c3nc4ccccc4[nH]3)c2)cc(-c2nc3ccccc3[nH]2)c1,3% (active),10.2%,23.1%,39.1%,6.73% (active),-29.3% (active),-14.8% (active),13.9%,19.8%,-59.1% (active),33.2%,9.81% (active),-13.6% (active),19.6%,6.51% (active),61.3,8.95% (active),28.3%,22.9%,20.1%
Cc1sc2nc(NCCN)[nH]c(=O)c2c1C,91%,84.8%,83.7%,99.8%,101%,87.7%,102%,101%,84.2%,77%,96.7%,103%,82.1%,81.1%,100%,91.4,98%,88.1%,107%,85.1%
COC12C=C/C(=C(/C(=O)OCc3csc(SC)n3)C(=O)CCCCCCCCC3(OC)C=C/C(=C(/C(=O)OCc4cnc(SC)s4)C(=O)CCCCCCCC1)O3)O2 (stereo not given),15.7%,12%,46.5%,58.7%,27.2%,78.2%,24.2%,39.8%,35.1%,25.5%,50.3%,25.3%,-1.67% (active),19.1%,-35.4% (active),44.7,14.8%,27.4%,56.8%,12%
Cc1ccc(OCCOCCOCCOCCOCCOc2ccc(C)n(O)c2=S)c(=S)n1O,14.1%,6.73% (active),21.5%,10.5%,3.62% (active),34.3%,25.8%,13.2%,-0.0239% (active),10.4%,17.3%,14.5%,16.5%,29.8%,40.6%,12.5,16.8%,1.52% (active),-3.93% (active),-4.25% (active)
CC1(C)CC[C@]23CC[C@]4(C)[C@H](CC[C@@H]5[C@@]6(C)C/C(=C/O)C(=O)C(C)(C)[C@@H]6CC[C@]54C)[C@H]2[C@H]1OC3,99.1%,105%,105%,102%,107%,105%,90.6%,106%,106%,111%,115%,105%,104%,97.6%,121%,108,103%,101%,101%,103%
O=C1C=CC2(O)OC/C(=C\c3ccccc3)C(O)=C2C1=O (stereo not given),36.1%,81%,72.2%,5.5% (active),29.1%,-3.3% (active),-73.1% (active),42.2%,-41.3% (active),36.2%,24.2%,5.02% (active),-37.8% (active),-22.4% (active),-64.7% (active),19.1,74.8%,-38.8% (active),65.9%,27%
O=C(Nc1cccnc1Nc1ccc(Cl)cc1)c1cn(Cc2cccc(Oc3ccccc3)c2)nn1,63%,55.9%,68.7%,61.1%,35.2%,53%,44.6%,42.4%,52.2%,73.6%,59.7%,23.1%,58%,53.3%,44.1%,45.2,29.2%,33.6%,62%,21.8%
CCCc1cc(=O)oc2c(C(=O)CC(C)C)c(O)c(CC=C(C)C)c(O)c12,-29.1% (active),23.5%,22.3%,51.1%,15.8%,-25.5% (active),16%,23.8%,29.2%,50.3%,31.3%,14.3%,-6.82% (active),-15.9% (active),27.3%,26.5,17.8%,42.2%,22.7%,33.6%
